Hits are enriched below; roughly 1.2% of the tested compounds scored in any of these assays.
RGS16-Gao HTS – RGS16-Galphao interaction regulator (human); bead-based flow cytometry RGS16-Galphao binding, fluorescence; actives lie on both sides; binding response (% of control), % at 10 µM; 220,000 tested, 0.38% active;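 further: Galphao activated by GDP with aluminum fluoride before binding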
RGS7-Gao reg – regulators of human RGS7-Galphao interaction; AID 1439; P09471; Multiplexed bead flow cytometry, RGS7-Galphao binding; actives lie on both sides; binding response (% of control), % at 10 µM; 220,000 tested, 0.35% active; in the data active means binding response below about 49% or above about 150%; inconclusive means no clear call, values can overlap the other calls; inactive means in between;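 further: fluorescent Galphao held in activated GDP-AlF4 state binding bead-coupled RGS7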
Target sequence (P09471 whole entry, looked up): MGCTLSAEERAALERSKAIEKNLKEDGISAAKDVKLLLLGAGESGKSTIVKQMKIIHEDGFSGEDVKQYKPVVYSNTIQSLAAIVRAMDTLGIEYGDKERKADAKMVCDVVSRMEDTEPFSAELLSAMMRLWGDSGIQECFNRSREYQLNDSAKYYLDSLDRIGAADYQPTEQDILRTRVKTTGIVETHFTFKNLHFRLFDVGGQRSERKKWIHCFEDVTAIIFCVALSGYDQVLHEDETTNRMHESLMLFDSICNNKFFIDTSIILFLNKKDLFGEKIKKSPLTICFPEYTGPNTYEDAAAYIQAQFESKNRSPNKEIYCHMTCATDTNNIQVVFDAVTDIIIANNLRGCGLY
Avidin fluor – compound fluoresces at 488/530 nm on avidin beads. compound fluorescence 488/530 nm, flow cytometry; active compounds read high. fluorescence (KMESF) at 10 µM. 220,000 tested, 0.38% active. AID 1775; in the data active means fluorescence above about 47
RGS4-Gao reg – human RGS4-Galphao interaction regulation | Multiplexed bead flow cytometry, RGS4-Galphao binding; actives lie on both sides | binding response (% of control), % at 10 µM | 220,000 tested, 0.33% active; in the data active means binding response below about 49% or above about 150%; inactive means in between;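 further: fluorescent Galphao activated with aluminum fluoride binding bead-coupled RGS4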
GSH fluor – compound fluoresces at 488/530 nm on GSH beads; fluorescence (KMESF) at 10 µM; 190,000 tested, 0.25% active; GSH beads flow cytometry, compound fluorescence 488/530 nm; active compounds read high; in the data active means fluorescence above about 89;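 further: glutathione beads carrying GST-tagged Bcl family fusion proteins plus one bare bead set; values are compound well signal with DMSO vehicle wells as background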
RGS8-Gao – modulates binding of RGS8 to human Galphao; P09471; multiplexed bead flow cytometry; actives lie on both sides; response (percent of control binding), % at 10 µM; 220,000 tested, 0.34% active; AID 1423; in the data active means response below about 60% or above about 140%; inactive means in between;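 further: Galphao activated as the GDP aluminium fluoride complex binding bead-coupled RGS8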
RGS-Gao – regulators of human RGS4-Galphao interaction | shares compounds with RGS16-Gao HTS | multiplexed bead flow cytometry, RGS–Galpha-o binding | RGS4–Galpha-o binding response, % at 10 µM | 1,600 tested, 99% active | AID 1504;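 further: fluorescently labeled Galpha-o bound to GDP with aluminium fluoride binding biotinylated RGS beads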
Avidin counter – counter-screen: compounds disrupting biotin binding to avidin beads | shares compounds with RGS16-Gao HTS | streptavidin beads, fluorescein-biotin binding, flow cytometry | inhibition, % at 10 µM | 1,700 tested, under 10 active;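 active means inhibition above 50%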;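 further: median green fluorescence of gated singlet beads compared with DMSO control wells; 0% = DMSO wells and 100% = complete loss of bead fluorescence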
RGS8-Gao confirm – RGS8-Galphao interaction regulation, single point confirmation; shares compounds with RGS16-Gao HTS; bead-based flow cytometry RGS8-Galphao binding, fluorescence; actives lie on both sides; binding response (% of control), % at 10 µM; 1,700 tested, 3% active; in the data active means binding response below about 72% or above about 130%; inactive means in between;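 further: Galphao activated as GDP AlF4 complex before binding bead RGS8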
RGS7-Gao confirm – RGS7-Galphao interaction regulation, single point confirmation | response (percent of control binding), % at 10 µM | 1,700 tested, 7.8% active | shares compounds with RGS16-Gao HTS | bead-based flow cytometry RGS7-Galphao binding; actives lie on both sides; in the data active means response below about 75% or above about 130%; inactive means in between;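 further: fluorescent Galphao activated with GDP and aluminum fluoride binding bead-coupled RGS7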
RGS16-Gao single – RGS16-Galphao interaction regulation, single point confirmation; bead-based flow cytometry, RGS16-Galphao binding; actives lie on both sides; AID 1838; shares compounds with RGS16-Gao HTS; 1,700 tested, 4% active; response (% of control binding), % at 10 µM; in the data active means response below about 74% or above about 130%; inactive means in between;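 further: Galphao activated as the GDP aluminium fluoride complex binding bead-coupled RGS16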
RGS4-Gao single – confirmation of regulators of human RGS4-Galphao interaction. AID 1840. 1,700 tested, 4% active. binding response (% of control), % at 10 µM. RGS4-Galphao binding, multiplexed bead flow cytometry; actives lie on both sides. shares compounds with RGS16-Gao HTS; in the data active means binding response below about 74% or above about 130%; inactive means in between
RGS19-Gao single – RGS19-Galphao interaction regulation, single point confirmation; shares compounds with RGS16-Gao HTS; bead-based flow cytometry RGS19-Galphao binding; actives lie on both sides; response (percent of control binding), % at 10 µM; 1,700 tested, 5% active; AID 1841; in the data active means response below about 50% or above about 160%; inactive means in between;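 further: 100% = no compound control and 0% = blank background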
Target sequence (P09471 whole entry, looked up): as above
Target sequence (P49795 whole entry, looked up): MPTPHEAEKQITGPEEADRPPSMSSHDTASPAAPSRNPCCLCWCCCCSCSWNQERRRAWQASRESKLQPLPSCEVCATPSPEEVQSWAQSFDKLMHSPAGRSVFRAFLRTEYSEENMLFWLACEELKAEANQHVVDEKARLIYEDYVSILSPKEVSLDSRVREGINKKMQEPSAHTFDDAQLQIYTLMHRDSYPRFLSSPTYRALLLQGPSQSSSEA
* hit, by the source's call; i = inactive; ? = inconclusive; . = no result shown; [ ] = remark or other dose. Unless noted, how the calls were made is not given here.

SMILES	RGS16-Gao HTS	RGS7-Gao reg	Avidin fluor	RGS4-Gao reg	GSH fluor	RGS8-Gao	Avidin counter	RGS8-Gao confirm	RGS7-Gao confirm	RGS16-Gao single	RGS4-Gao single	RGS19-Gao single	others
COc1ccc(/C=C(/CC(=O)Nc2ccccc2)c2nc3ccccc3s2)cc1	18*	74	4	76	9	70	0	99	84	94	89	109	RGS-Gao=76*
O=C(NCCCN1CCOCC1)c1ccc2c(c1)N(Cc1ccccc1)CCS2	98	?	5	102	.	100	.	.	.	.	.	.
Cc1occc1-c1nnc(SCC(=O)N2CC(=O)Nc3ccccc32)n1CC(C)C	97	112	.	109	10	102	.	.	.	.	.	.
COc1ccc(CC2CCOC2=O)cc1 (stereo not drawn)	-31*	96	10	94	37	92	-1	102	106	104	105	94	RGS-Gao=94*
CCCNC(=O)CN(c1cccc(F)c1)S(C)(=O)=O	282	117	7	126	15	155*[activator]	2	103	106	103	102	108	RGS-Gao=126*
O=C(Cn1nnc(-c2cc(C(F)(F)F)cc(C(F)(F)F)c2)n1)NNC(=S)Nc1ccc(Cl)cc1	169	?	5	185*[activator]	.	145*[activator]	0	103	108	106	108	98
S=C(NCCc1ccccn1)Nc1ccc(Cl)cc1Cl	95	103	12	100	10	100	.	.	.	.	.	.
CC(NC(=O)Nc1ccc([N+](=O)[O-])cc1)C(c1cccs1)N1CCCC1 (stereo not drawn)	87	102	4	101	10	100	.	.	.	.	.	.
CC(=O)c1c(C)[nH]c(C(=O)Nc2cccc(S(=O)(=O)N(C)c3ccccc3)c2)c1C	104	107	13	107	15	105	.	.	.	.	.	.
CCOc1ccc(NC(=O)CC2C(=O)N(CC)C(=S)N2NC(=O)c2ccncc2)cc1 (stereo not drawn)	102	?	7	102	.	101	.	.	.	.	.	.
Cc1ccc(S(=O)(=O)N2CCN(C(=S)NCc3ccc4c(c3)OCO4)CC2)cc1	102	99	11	102	77	100	.	.	.	.	.	.
CC(C)N1CCN(Cc2ccc(C#CC(C)(C)O)s2)CC1CCO (stereo not drawn)	100	99	2	99	8	97	.	.	.	.	.	.
CCOC(=O)c1ccc(Oc2cc(C)nc(Cl)n2)cc1	96	?	5	93	.	100	.	.	.	.	.	.
COc1cccc(NC(=O)Nc2cc(C)ccc2OC)c1	22*	26*	2	36*	15	34*	2	98	95	97	100	103
Cc1onc(-c2ccccc2)c1CNS(=O)(=O)c1cccc(Cl)c1	141	?	6	153*[activator]	.	127	-1	100	104	101	103	94
O[C@@H]1C2CCCC1[C@]1(O)CCCCC1C2 (stereo partly drawn)	113	101	11	102	33	102	.	.	.	.	.	.
COc1ccc(Cn2c(C)nnc2-c2cnn(C)c2N)cc1OC	97	101	9	99	13	100	.	.	.	.	.	.
COc1cc(/C=N/NC(=O)C(N)=O)ccc1OCC(=O)N1C(C)CCCC1C (stereo not drawn)	104	104	11	103	12	98	.	.	.	.	.	.
CCC12CN3CCN(CC(C3)/C1=N\NC(=O)c1ccc(Cl)cc1)C2	94	90	6	99	12	97	.	.	.	.	.	.
CCOc1ccc(N2CC(C(=O)Nc3cccc(S(=O)(=O)NC4=NCCC4)c3)CC2=O)cc1 (stereo not drawn)	96	?	.	104	.	99	.	.	.	.	.	.
N#C/C(=C(/O)CSc1nnc(Cc2cccs2)n1C1CCCCC1)c1nc2ccccc2[nH]1	-53	46*	1	33*	228*	51*	0	113	109	111	109	93
O=C(OCc1ccc(Cl)cc1)c1cnccn1	98	98	7	102	11	103	.	.	.	.	.	.
COc1ccc(/C=N/NC(=O)c2ccncc2)cc1Cn1nc([N+](=O)[O-])c(Br)c1C	103	100	9	101	15	100	.	.	.	.	.	.
CN1CCN(CCCNC(=O)c2ccc3c(c2)N(Cc2ccccc2)CCS3)CC1	140	134	3	142	25	145*[activator]	0	102	105	102	102	105	RGS-Gao=142*
O=C(CSc1ccc(F)cc1)NCCSc1ccccc1	82	104	7	102	10	101	.	.	.	.	.	.
SMILES	RGS16-Gao HTS	RGS7-Gao reg	Avidin fluor	RGS4-Gao reg	GSH fluor	RGS8-Gao	Avidin counter	RGS8-Gao confirm	RGS7-Gao confirm	RGS16-Gao single	RGS4-Gao single	RGS19-Gao single	others
CC1CN/C(=C\C(=O)c2ccccc2)C(=O)N1 (stereo not drawn)	42	44*	3	49*	21	56*	i	101	106	106	102	104
O=C(/C=C/c1ccc2c(c1)OCO2)Nc1nc(-c2ccc(F)cc2)cs1	183*[activator]	102	7	82	12	119	1	102	104	101	98	89	RGS-Gao=82*
O=C(COc1ccccc1)NC(=S)Nc1ccc(Br)cn1	103	?	6	100	.	104	.	.	.	.	.	.
Cc1cc(C)c(NS(=O)(=O)c2ccc(NC(=O)/C=C/C(=O)O)cc2)c(C)c1	1.1*	-0.2*	-3	9.7*	9	12*	1	98	97	98	99	109
OC(COc1ccc(Br)cc1)CN1CCOCC1 (stereo not drawn)	.	.	.	.	41	.	3	104	101	108	101	101
CCOc1ccc(-n2c(C)nc3cc(C(=O)NCCCN4CCOCC4)ccc32)cc1	151	107	8	107	34	117	.	.	.	.	.	.
OCCC1CN(Cc2cccn2-c2ncccn2)CCN1C1CCCC1 (stereo not drawn)	100	104	1	102	14	104	.	.	.	.	.	.

Screening data: PubChem BioAssay, NMMLSC
